This is an account of results in the antibiotic and cytotoxicity screens of Wong et al. (2023).

Among all 39,000 compounds or so, about 3,300 (8.5%) were called active. The sample as a whole holds a higher share of actives than the screen did.

This experiment has as its system HepG2. The experiment is described as follows: cytotoxicity call (relative viability < 0.9). To be noted: 10 µM.
With `C[C@H](CO)N1C[C@H](C)[C@H](CN(C)S(=O)(=O)c2ccc(C#N)cc2)Oc2ncc(C#CC(C)(C)O)cc2C1=O`, the cytotoxicity call is “inactive”.
As to `COc1ccc(NC(=O)N(C)C[C@@H]2OCCCC[C@@H](C)Oc3ccc(NS(=O)(=O)c4ccc(F)cc4)cc3C(=O)N([C@H](C)CO)C[C@@H]2C)cc1`, the cytotoxicity call is “inactive”.
Under `COc1cccc(S(=O)(=O)Nc2ccc3c(c2)[C@H]2C[C@@H](CC(=O)NCc4ccccc4F)O[C@H](CO)[C@H]2O3)c1` stands “inactive”; under `C[C@@H]1CCCCO[C@@H](CN(C)Cc2ccc(Cl)c(Cl)c2)[C@@H](C)CN([C@@H](C)CO)C(=O)c2cc(NC(=O)Cc3ccccc3)ccc2O1`, “inactive”.
Under `COc1ccc(S(=O)(=O)Nc2ccc3c(c2)C(=O)N([C@@H](C)CO)C[C@@H](C)[C@@H](CN(C)Cc2ccc(C(F)(F)F)cc2)OCCCC[C@@H](C)O3)cc1` stands “active”; under `CO[C@H]1O[C@H](CO)[C@@H](OC(=O)Nc2cccc(F)c2)[C@H](OC(=O)Nc2ccccc2-c2ccccc2)[C@H]1OC(=O)Nc1ccccc1-c1ccccc1`, “active”.
Next, `COCC(=O)N1C[C@H](C)[C@@H](OC)CN(C)C(=O)c2cc(NC(=O)c3ccc(F)cc3)ccc2OC[C@@H]1C`: “inactive”; `C[C@H]1CN([C@@H](C)CO)S(=O)(=O)c2ccc(C#CC3CC3)cc2O[C@H]1CN(C)Cc1ccccc1F`: “inactive”.
Regarding `CCOC(=O)C1=C(C)NC(c2ccccc2)=C(C(=O)OCc2ccc([N+](=O)[O-])cc2)[C@@H]1C#Cc1ccccc1`, the cytotoxicity call is “inactive”.
For `C[C@H](CO)N1C[C@H](C)[C@H](CN(C)C(=O)Nc2cccc3ccccc23)Oc2ccc(NC(=O)Nc3ccc(C(F)(F)F)cc3)cc2C1=O`, the cytotoxicity call is “inactive”.
Next, `COc1ccc(cc1)S(=O)(=O)N1CC[C@]2(CC1)CN([C@@H](CO)c1c2c2ccc(cc2n1C)OC)C(=O)CN(C)C`: “inactive”.
Consider `C[C@@H]1CN([C@H](C)CO)S(=O)(=O)c2ccc(C#Cc3ccccc3)cc2O[C@@H]1CN(C)C(=O)Cc1ccccn1`, for which the cytotoxicity call was “inactive”.
With `C[C@H](CO)N1C[C@H](C)[C@@H](CN(C)S(=O)(=O)c2cn(C)cn2)Oc2cc(C#Cc3ccc(F)cc3)ccc2S1(=O)=O`, the cytotoxicity call was “inactive”.
Next, `CC(C)NC(=O)Nc1ccc2c(c1)C(=O)N([C@@H](C)CO)C[C@H](C)[C@@H](CN(C)C(=O)C1CCCCC1)OCCCC[C@H](C)O2`: “inactive”; `COC(=O)C(CC#Cc1ccc2c(c1)[C@]1(C(=O)N2)[C@H](c2ccc(O)cc2)N2[C@H](c3ccccc3)[C@H](c3ccccc3)OC(=O)[C@H]2[C@@H]1C(=O)NC[C@H](O)c1ccccc1)C(=O)OC`: “inactive”; `CN1C(=O)c2cc(NS(=O)(=O)c3ccc(F)cc3)ccc2OC[C@H]2O[C@@H](CC(=O)Nc3cccc4ccccc34)CC[C@@H]21`: “inactive”.
Turning to `C[C@H]1CN([C@@H](C)CO)C(=O)Cc2cc(NS(=O)(=O)c3ccc(F)cc3)ccc2O[C@H]1CN(C)Cc1ccc(Cl)c(Cl)c1`, the cytotoxicity call was “active”.
Under `C[C@@H]1CCCCO[C@H](CN(C)Cc2ccc(C(F)(F)F)cc2)[C@H](C)CN([C@H](C)CO)C(=O)c2cc(NC(=O)Nc3ccccc3)ccc2O1` stands “active”.
Under `O=C1CCc2ccc(OCCCCN3CCN(c4cccc(Cl)c4Cl)CC3)cc2N1` stands “active”; under `C[C@H](CO)N1C[C@H](C)[C@@H](CN(C)Cc2ccc(Cl)c(Cl)c2)Oc2ccc(NC(=O)Cc3cn(C)c4ccccc34)cc2C1=O`, “inactive”.
Next, `C[C@H]1CN([C@@H](C)CO)C(=O)c2cccc(NC(=O)c3ccc(-c4nccs4)cc3)c2O[C@@H]1CN(C)CC1CCCCC1`: “inactive”.
As to `CCNC(=O)CCC(N)C(=O)[O-].[K+]` (stereo not drawn), the cytotoxicity call is “inactive”.
Under `CNCc1cc2ccccc2s1` stands “inactive”; under `Cc1ccc(S(=O)(=O)Nc2ccc3c(c2)C(=O)N([C@H](C)CO)C[C@H](C)[C@@H](CN(C)C(=O)NC2CCCCC2)OCCCC[C@@H](C)O3)cc1`, “inactive”; under `C[C@H](CO)N1C[C@H](C)[C@H](CN(C)Cc2ccc(C(=O)Nc3ccccc3N)cc2)Oc2ccc(NC(=O)Nc3ccc(F)cc3)cc2C1=O`, “inactive”.
Under `COc1ccc2c3c([nH]c2c1)[C@@H](CO)N(C[C@]13CCN(CC1)C(=O)Nc1ccc(cc1)F)C(=O)c1ccc(cc1)F` stands “inactive”; under `CO[C@H](C(=O)[C@@H](O)[C@@H](C)O)[C@H]1Cc2cc3cc(O[C@H]4C[C@@H](O[C@H]5C[C@@H](O)[C@@H](O)[C@@H](C)O5)[C@@H](O)[C@@H](C)O4)c(C)c(O)c3c(O)c2C(=O)[C@@H]1O[C@H]1C[C@@H](O[C@H]2C[C@@H](O[C@H]3C[C@@](C)(O)[C@@H](O)[C@@H](C)O3)[C@@H](O)[C@@H](C)O2)[C@@H](O)[C@@H](C)O1`, “active”; under `Cc1noc(C)c1S(=O)(=O)Nc1ccc2c(c1)C(=O)N([C@H](C)CO)C[C@H](C)[C@H](CN(C)C)OCCCC[C@H](C)O2`, “inactive”.
For `Cc1ccc(S(=O)(=O)N2C[C@H](O)COC[C@@H]3O[C@@H](CC(=O)NCc4ccc5c(c4)OCO5)CC[C@H]32)cc1`, the cytotoxicity call is “inactive”.
Next, `Nc1ccc2cc3ccc(N)cc3nc2c1.O=S(=O)(O)O`: “active”; `C[C@@H]1CN([C@@H](C)CO)C(=O)Cc2cc(NC(=O)Nc3ccc(C(F)(F)F)cc3)ccc2O[C@@H]1CN(C)Cc1ccc(Cl)c(Cl)c1`: “active”.
As for `Cc1[nH]c(=O)[nH]c(=O)c1S(=O)(=O)N1CCC[C@H](C(=O)NCc2ccc3c(c2)OCO3)C1`, the cytotoxicity call is “inactive”.
Next, `Clc1ccc(Cn2ccnc2)cc1`: “inactive”.
On to `C[C@@H]1CN([C@@H](C)CO)C(=O)CCCn2cc(nn2)CO[C@@H]1CN(C)S(=O)(=O)c1ccc(C#N)cc1`, for which the cytotoxicity call is “inactive”.
Under `C[C@H]1CN([C@@H](C)CO)C(=O)c2cc(C#CCN(C)C)cnc2O[C@H]1CN(C)S(=O)(=O)c1cn(C)cn1` stands “inactive”; under `Nc1cc2[nH]cnc2c(O)n1`, “inactive”; under `COc1ccc(NC(=O)Nc2ccc3c(c2)C(=O)N([C@H](C)CO)C[C@H](C)[C@@H](CN(C)Cc2ccc(C(F)(F)F)cc2)O3)cc1`, “inactive”.
Next, `C[C@H]1CN([C@@H](C)CO)C(=O)Cc2cc(NC(=O)Nc3ccc(C(F)(F)F)cc3)ccc2O[C@H]1CN(C)CC1CCCCC1`: “active”.
Under `O=C(CN1C(=O)c2ccccc2C1=O)N1CCNCC1` stands “inactive”; under `O=C1/C(=C/c2cn(-c3ccccc3)nc2-c2ccc(OCc3ccccc3)cc2)SC(=S)N1CCS(=O)(=O)O`, “inactive”.
For the molecule `S=C1SCN(Cc2ccccc2)CN1Cc1ccccc1`, the cytotoxicity call is “active”.
Turning to `C[C@@H]1CN([C@@H](C)CO)C(=O)c2cc(NC(=O)Nc3cccc4ccccc34)ccc2O[C@@H]1CN(C)Cc1ccc(-c2ccccc2)cc1`, the cytotoxicity call is “inactive”.
Next, `Nc1ccn[nH]1`: “inactive”; `COCC#Cc1cnc2c(c1)C(=O)N([C@H](C)CO)C[C@H](C)[C@H](CN(C)C(=O)c1cnccn1)O2`: “active”.
In the case of `C[C@H](CO)N1C[C@H](C)[C@@H](CN(C)C(=O)Nc2ccc(F)cc2)OCCCC[C@H](C)Oc2ccc(NC(=O)CCC(F)(F)F)cc2C1=O`, the cytotoxicity call is “inactive”.
Regarding `C[C@H](CO)N1C[C@H](C)[C@H](CN(C)Cc2ccccc2C(F)(F)F)OCc2ccccc2-c2c(n(C)c3ccccc23)C1=O`, the cytotoxicity call is “inactive”.
Next, `C[C@H]1CN([C@@H](C)CO)S(=O)(=O)c2ccc(C#CC3(O)CCCC3)cc2O[C@H]1CN(C)C(=O)c1ccncc1`: “inactive”; `CC(C)CCCC(=O)N[C@@H](CCNCS(=O)(=O)O)C(=O)N[C@H](C(=O)N[C@@H](CCNCS(=O)(=O)O)C(=O)N[C@H]1CCNC(=O)[C@H]([C@@H](C)O)NC(=O)[C@H](CCNCS(=O)(=O)O)NC(=O)[C@H](CCNCS(=O)(=O)O)NC(=O)[C@H](CC(C)C)NC(=O)[C@H](CC(C)C)NC(=O)[C@H](CCNCS(=O)(=O)O)NC1=O)[C@@H](C)O`: “inactive”.
On to `C[C@@H]1CN([C@@H](C)CO)C(=O)CCCn2nncc2CO[C@H]1CN(C)Cc1ccc(C(=O)Nc2ccccc2N)cc1`, for which the cytotoxicity call was “inactive”.
Under `Cc1ccc(S(=O)(=O)Nc2ccc3c(c2)CC(=O)N([C@@H](C)CO)C[C@H](C)[C@@H](CN(C)S(=O)(=O)c2cccs2)O3)cc1` stands “inactive”.
Next, `COc1ccc(NC(=O)Nc2ccc3c(c2)[C@H]2C[C@H](CC(=O)N4CCN(C)CC4)O[C@@H](CO)[C@H]2O3)cc1`: “inactive”; `C[C@@H]1CN([C@@H](C)CO)C(=O)c2cc(NC(=O)Nc3cccc4ccccc34)ccc2O[C@@H](C)CCCCO[C@@H]1CN(C)S(=O)(=O)c1cccs1`: “inactive”.
Next, `COc1ccccc1O`: “inactive”; `C[C@@H]1CCCCO[C@H](CN(C)Cc2ccc3c(c2)OCO3)[C@H](C)CN([C@@H](C)CO)C(=O)c2cc(NC(=O)NC3CCCCC3)ccc2O1`: “active”; `C[C@H](CO)N1C[C@H](C)[C@H](CN(C)Cc2ccc(C(F)(F)F)cc2)OCCCC[C@H](C)Oc2ccc(NC(=O)CCCN(C)C)cc2C1=O`: “active”.
Take `CCOC(=O)c1cnn2c(=O)cc(C)[nH]c12`: the cytotoxicity call is “inactive”.
For the molecule `CO[C@@H]1CN(C)C(=O)c2cc(NS(=O)(=O)CC(F)(F)F)ccc2OC[C@@H](C)N(Cc2ccccn2)C[C@H]1C`, the cytotoxicity call is “inactive”.
Next, `C/C=C/c1ccc2c(c1)O[C@@H](CN(C)C(=O)c1ccc3c(c1)OCO3)[C@H](C)CN([C@H](C)CO)S2(=O)=O`: “inactive”.
Under `Cc1cc(OCc2nnc(SC3CCCC3)n2-c2cccnc2)ccc1-c1ccc(S(C)(=O)=O)cc1` stands “active”; under `C[C@H](CO)N1C[C@H](C)[C@H](CN(C)S(=O)(=O)c2ccc(F)cc2)Oc2ncc(C#Cc3cccc(F)c3)cc2C1=O`, “active”; under `C[C@H](CO)N1C[C@H](C)[C@H](CN(C)S(=O)(=O)c2cn(C)cn2)Oc2ccc(NC(=O)CCCN(C)C)cc2CC1=O`, “inactive”.
Under `N=C(N)N/N=C1\CCc2c(C(=N)N)cccc21` stands “inactive”; under `C[C@@H]1CCCCO[C@@H](CN(C)Cc2ccc3c(c2)OCO3)[C@@H](C)CN([C@@H](C)CO)C(=O)c2cc(NC(=O)NC3CCCCC3)ccc2O1`, “inactive”; under `COc1ccc(CN(C)C[C@H]2Oc3c(NC(=O)Nc4cccc5ccccc45)cccc3C(=O)N([C@H](C)CO)C[C@H]2C)cc1`, “inactive”.
In the case of `C[C@@H]1CN([C@H](C)CO)C(=O)c2cc(C#Cc3ccccc3F)cnc2O[C@H]1CN(C)S(=O)(=O)c1ccccc1F`, the cytotoxicity call is “inactive”.
Next, `C#CCN(O[C@@H](/C=C/[C@@H](O)CCn1cc(-c2cccc(/C=C/C(=O)NO)c2)nn1)C1CC1)[C@@H](Cc1ccccc1)C(=O)OC`: “inactive”.
Consider `CC(C)NC(=O)N(C)C[C@H]1OCCCC[C@H](C)Oc2ccc(NS(C)(=O)=O)cc2C(=O)N([C@H](C)CO)C[C@@H]1C`, for which the cytotoxicity call was “inactive”.
`NS(=O)(=O)c1ccc(Cl)cc1[N+](=O)[O-]`: the cytotoxicity call is “inactive”.
